# Assay results taken from PubChem BioAssay (NCATS).
# Results filed as inconclusive are left out. A call without a number means that no potency is given here. Values without a mark were called inactive. Activity calls are given as the source filed them. Unless noted, calls come from the whole dose curve; as a rule, active = well fitted curve in the direction sought with a large enough effect; inconclusive = small, poorly fitted or top-dose-only effect, or another doubt; inactive = no such curve, though single readings can be large; an effect the other way counts as inactive or inconclusive.
# Experiments:
# [1] = target: Aldehyde dehydrogenase, mitochondrial (Homo sapiens) (UniProt P05091); test: qHTS for Inhibitors of the Aldehyde Dehydrogenase Family (ALDH2) Primary screen (AID 2061308); note: nearly all actives have a fitted effect of over 55% in size; note: potency is the fitted concentration of half-maximal effect
# [2] = target: Retinaldehyde dehydrogenase 3 (Homo sapiens) (UniProt P47895); test: qHTS for Inhibitors of the Aldehyde Dehydrogenase Family (ALDH1A3) Validation screen (AID 2061312); note: nearly all actives have a fitted effect of over 45% in size; note: potency is the fitted concentration of half-maximal effect
# [3] = target: Retinaldehyde dehydrogenase 3 (Homo sapiens) (UniProt P47895); test: qHTS for Inhibitors of the Aldehyde Dehydrogenase Family (ALDH1A3) Primary screen (AID 2061315); note: potency is the fitted concentration of half-maximal effect
# [4] = target: Aldehyde dehydrogenase, mitochondrial (Homo sapiens) (UniProt P05091); test: qHTS for Inhibitors of the Aldehyde Dehydrogenase Family (ALDH2) Confirmatory screens (AID 2061303; active = well fitted inhibition curve with a large enough effect; title and protocol of this record describe different tests; note: nearly all actives have a fitted effect of over 45% in size; note: potency is the fitted concentration of half-maximal effect)
# [5] = qHTS for Inhibitors of the Aldehyde Dehydrogenase Family (ALDH1A2, ALDH1A3, ALDH2, ALDH3A1) (AID 2061307); note: nearly all actives have a fitted effect of over 50% in size; for potency: test system not described further here; potency is the fitted concentration of half-maximal effect
# [6] = target: Retinaldehyde dehydrogenase 3 (Homo sapiens) (UniProt P47895); test: qHTS for Inhibitors of the Aldehyde Dehydrogenase Family (ALDH1A3) Confirmatory screens (AID 2061311); note: nearly all actives have a fitted effect of over 60% in size; note: potency is the fitted concentration of half-maximal effect
# [7] = target: Retinal dehydrogenase 2 (Homo sapiens) (UniProt O94788); test: qHTS for Inhibitors of the Aldehyde Dehydrogenase Family (ALDH1A2) Confirmation screens (AID 2061314); note: nearly all actives have a fitted effect of over 65% in size; note: potency is the fitted concentration of half-maximal effect
# [8] = target: Aldehyde dehydrogenase 1A1 (Homo sapiens) (UniProt P00352); test: qHTS for Inhibitors of the Aldehyde Dehydrogenase Family (ALDH1A1) Confirmatory screens (AID 2061316); note: nearly all actives have a fitted effect of over 65% in size; note: potency is the fitted concentration of half-maximal effect
# [9] = BET inhibitor-based combinations targeting novel dependencies in MECOM-rearranged (r) AML: SET-2 cell line (AID 2202231); details: SET-2 AML cells viability, CellTiter-Glo luminescence, 48 h; viability: stronger effect = lower value, series mostly up to about 46 µM; note: nearly all actives have a fitted effect of over 35% in size
# Outline: (§1)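 AML cell lines seeded at 500 cells/well, treated with 11-point dose curves for 48 h. Viability by CellTiter-Glo luminescence, normalised to DMSO and empty wells; activity expressed as AUC and per-cell-line Z-transformed AUC.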
# [10] = BET inhibitor-based combinations targeting novel dependencies in MECOM-rearranged (r) AML: OCI-AML3 cell line (AID 2202232); details: Potency: OCI-AML3 viability; note: series mostly up to about 46 µM; nearly all actives have a fitted effect of over 35% in size
# Outline: as §1
# [11] = BET inhibitor-based combinations targeting novel dependencies in MECOM-rearranged (r) AML: MV-4-11 cell line (AID 2202233); note: nearly all actives have a fitted effect of over 45% in size
# Outline: (§2)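 Cells at 500/well were exposed for 48 hr to MIPE v5.0 drugs as 11-point dose curves. Viability was read by CellTiter-Glo luminescence and normalized to DMSO and empty-well controls. Activity was expressed as AUC and per-cell-line Z-AUC.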
# [12] = BET inhibitor-based combinations targeting novel dependencies in MECOM-rearranged (r) AML: HNT-34 cell line (AID 2202234); note: nearly all actives have a fitted effect of over 35% in size
# Outline: as §2
# [13] = BET inhibitor-based combinations targeting novel dependencies in MECOM-rearranged (r) AML: UCSD-AML1 cell line (AID 2202235); note: series mostly up to about 46 µM; nearly all actives have a fitted effect of over 40% in size
# Outline: as §2
# [14] = BET inhibitor-based combinations targeting novel dependencies in MECOM-rearranged (r) AML: AML-191 cell line (AID 2202236; note: nearly all actives have a fitted effect of over 35% in size)
# Outline: as §1
smiles,measurement,setting,value
CC1CCN(c2cc(NC(=O)c3ccccc3)ncn2)CC1,Potency,[1],inactive
same,Potency,[2],inactive
same,Potency,[3],inactive
Cc1ccc2nc3sc(C(=O)NC4CCCC4)cc3cc2c1,Potency,[4],inactive
same,Potency,[1],inactive
same,Potency,[3],inactive
CC[n+]1c(/C=C/C=C2/N(C)c3ccccc3C2(C)C)sc2ccccc21,Potency,[5],22.5 µM (active)
same,Potency,[6],12.7 µM (active)
same,Potency,[7],12.7 µM (active)
same,Potency,[8],12.7 µM (active)
O=C(/C=C/c1ccc(O)c(O)c1)O[C@H]1[C@@H]2C=CO[C@@H](O[C@@H]3O[C@H](CO)[C@@H](O)[C@H](O)[C@H]3O)[C@@H]2[C@@]2(CO)O[C@@H]12,Potency,[1],inactive
Cc1ccc2nc3sc(C(=O)NC4CCCCC4)cc3cc2c1,Potency,[4],inactive
same,Potency,[1],inactive
same,Potency,[3],inactive
C=C1CCC2C(C)(COC3OC(COC(=O)CC(=O)O)C(O)C(O)C3O)CCCC2(C)C1CCC1=CCOC1=O (stereo unspecified),Potency,[1],inactive
CCCn1c(=O)c2[nH]c(-c3ccc(OCC(=O)O)cc3)nc2n(CCC)c1=O,Potency,[1],inactive
same,Potency,[2],inactive
same,Potency,[3],inactive
COC1CC(OC2CCC3(C)C(=CCC4C3CCC3(C)C(C(C)O)CCC43O)C2)OC(C)C1OC1OC(C)C(OC2OC(COC3OC(COC4OC(CO)C(O)C(O)C4O)C(O)C(O)C3O)C(O)C(O)C2O)C(OC)C1O (stereo unspecified),Potency,[1],inactive
COc1cc(C[C@H]2C(=O)OC[C@@H]2Cc2ccc(OC)c(OC)c2)ccc1O,Potency,[5],0.251 µM (active)
same,Potency,[1],inactive
same,Potency,[3],inactive
COc1ccc2cc(-c3cc(-c4cc(Cl)cc(Cl)c4)nn3C(C)c3ccc(C(=O)NCCC(=O)O)cc3)ccc2c1 (stereo unspecified),Potency,[1],inactive
same,Potency,[2],inactive
same,Potency,[3],inactive
COC(=O)c1c(C)cc(OC(=O)c2c(C)cc(OC)cc2OC)cc1O[C@@H]1O[C@H](CO)[C@@H](O)[C@H](O)[C@H]1O,Potency,[4],inactive
same,Potency,[1],inactive
same,Potency,[3],inactive
C=CC(C)(O)CC/C=C(\C)C1CC=C(C)C(=O)O1 (stereo unspecified),Potency,[5],inactive
same,Potency,[1],inactive
same,Potency,[6],22.5 µM (active)
same,Potency,[3],14.1 µM (active)
COC(=O)C1=COC(O[C@@H]2O[C@H](CO)[C@@H](O)[C@H](O)[C@H]2O)/C(=C\COC(=O)/C=C/c2ccccc2)C1CC(=O)OCCc1ccc(O)cc1 (stereo partly specified),Potency,[1],inactive
C[C@@H]1O[C@@H](O[C@H]2[C@H](OC(=O)C34CCC(C)(C)CC3C3=CCC5C6(C)CC(O)C(O[C@@H]7O[C@H](CO)[C@@H](O)[C@H](O)[C@H]7O)C(C)(C(=O)O)C6CCC5(C)C3(CO)CC4)O[C@H](C)[C@H](O)[C@@H]2O)[C@H](O)[C@H](O)[C@H]1O[C@@H]1OC[C@@H](O)[C@H](O)[C@H]1O (stereo partly specified),Potency,[1],inactive
Cc1c(C(=O)OCC2CCCO2)[nH]c2c1C(=O)CCC2 (stereo unspecified),Potency,[4],inactive
same,Potency,[1],inactive
same,Potency,[7],28.3 µM (active)
same,Potency,[3],inactive
same,Potency,[8],3.18 µM (active)
CN1CCN(c2nc(-c3ccc(C(=O)NC4(C(=O)NCC#N)CCCCC4)cc3)cs2)CC1,Potency,[1],inactive
same,Potency,[2],inactive
same,Potency,[3],inactive
C=C1CC[C@H](O)CC1=C/C=C1\CCC[C@]2(C)[C@@H]([C@H](C)/C=C/[C@H](C)C(C)C)CC[C@@H]12,Potency,[1],inactive
same,Potency,[2],8.91 µM (active)
O=C(/C=C/c1cccnc1)Nc1cccc([S+](=O)([O-])Nc2ccccc2F)c1,Potency,[4],inactive
same,Potency,[1],inactive
same,Potency,[7],11.3 µM (active)
same,Potency,[3],inactive
same,Potency,[8],inactive
CC(=O)c1c(C)cc2cccc(O)c2c1O[C@@H]1O[C@H](CO)[C@@H](O)[C@H](O)[C@H]1O,Potency,[1],inactive
same,Potency,[6],3.12 µM (active)
same,Potency,[7],inactive
O=C1c2cccc3cccc(c23)C(=O)N1CCN1CCN(S(=O)(=O)c2cccc([N+](=O)[O-])c2)CC1,Potency,[4],inactive
same,Potency,[6],inactive
same,Potency,[7],inactive
same,Potency,[8],inactive
Cc1ccnc(NC(=S)N2CCN(c3cccc(Cl)c3Cl)CC2)c1,Potency,[4],11.3 µM (active)
same,Potency,[1],6.31 µM (active)
same,Potency,[7],14.2 µM (active)
same,Potency,[8],3.18 µM (active)
O=C(O)c1ccnc2cc(-c3nc4ccccc4n3CCN3CCCCC3)sc12,Potency,[1],inactive
Clc1nc(CN2CCOCC2)nc2sc3c(c12)CCCC3,Potency,[4],4 µM (active)
same,Potency,[1],inactive
same,Potency,[3],inactive
CNC(C)C(=O)NC(C(=O)N1CCCC1C(=O)Nc1snnc1-c1ccccc1)C1CCCCC1 (stereo unspecified),Potency,[1],inactive
same,Potency,[2],inactive
same,Potency,[3],inactive
CCCCNc1nc(N)c2[nH]c(=O)n(Cc3ccc(OCCN(C)C)nc3)c2n1,Potency,[1],inactive
same,Potency,[2],inactive
same,Potency,[3],inactive
OC[C@H]1O[C@@H](O[C@H]2[C@H](O)[C@@H](CO)O[C@@H](OCc3ccccc3)[C@@H]2O[C@@H]2OC[C@](O)(CO)[C@H]2O)[C@H](O)[C@@H](O)[C@@H]1O,Potency,[5],inactive
same,Potency,[1],inactive
same,Potency,[6],12.3 µM (active)
COc1ccc([C@H]2CNC(=O)C2)cc1OC1CCCC1,Potency,[1],inactive
same,Potency,[2],inactive
same,Potency,[3],inactive
O=S(=O)(O)c1ccc2cc(N=Nc3cc(S(=O)(=O)O)c4cccnc4c3O)ccc2c1,Potency,[5],inactive
same,Potency,[2],inactive
same,Potency,[7],inactive
same,Potency,[3],inactive
same,viability,[9],95.4%
same,Potency,[10],inactive
same,Potency,[11],inactive
same,Potency,[12],inactive
same,Potency,[13],inactive
same,Potency,[14],inactive
O=C(CC1CC(c2ccc(F)cc2F)=NO1)N1CCOCC1 (stereo unspecified),Potency,[1],inactive
N#Cc1nc2c(nc1C#N)-c1ccccc1C2=O,Potency,[4],10 µM (active)
same,Potency,[6],inactive
same,Potency,[8],inactive
O=C1c2ccccc2NC(c2ccc(-c3ccc(F)cc3)o2)N1O (stereo unspecified),Potency,[4],1.58 µM (active)
same,Potency,[1],3.55 µM (active)
same,Potency,[7],12.7 µM (active)
same,Potency,[3],inactive
same,Potency,[8],2.52 µM (active)
COc1ccc(C(=O)N(Cc2ccco2)Cc2cccs2)c(O)c1,Potency,[4],inactive
same,Potency,[1],inactive
same,Potency,[7],22.5 µM (active)
same,Potency,[3],inactive
same,Potency,[8],12.7 µM (active)
O=C(OCC#CCSc1nnc(-c2cccc3ccccc23)o1)C1CC1,Potency,[4],inactive
same,Potency,[1],inactive
same,Potency,[3],inactive
Cc1ccc(CNc2ccc(N3CCN(C(=O)OC(C)(C)C)CC3)cc2)cc1,Potency,[4],inactive
same,Potency,[1],inactive
same,Potency,[3],inactive
